Data taken from PubChem BioAssay AID493029 (Johns Hopkins Ion Channel Center, 2011).
About 140 (14%) of roughly 1,000 compounds were called active. How the calls were made is not given here. Only a sample is shown.

Test: thallium flux change in parental CHO cells, counter-screen for KCNQ2 inhibitor project (AID 493029);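 on activity change: 0% = vehicle negative controls with stimulus buffer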
Settings: at 10 µM; active compounds read low

Structure (SMILES) | activity change
CC(C(=O)NCC1CCCCC1)N(C)Cc1cccc(Cl)c1 (stereo unspecified) | -35% (active)
Cc1ccccc1C(=O)Nc1ccccc1Sc1ccccc1 | inactive
CCc1ccc2ncc(C(=O)c3ccccc3)c(N3CCOCC3)c2c1 | inactive
CC(C)N(C(=O)CSc1nc(COc2ccccc2)nc2ccccc12)C(C)C | -42.5% (active)
Cc1ccccc1N1CCN(CC(=O)NCc2ccc(Cl)cc2)CC1 | inactive
CCOC(=O)C(C)Sc1nc2ccccc2c(=O)n1CC1CCCCC1 (stereo unspecified) | -21% (active)
Cc1ccc(N2C(=O)C3C(c4ccccc4)(C2=O)C3(c2ccccc2)c2ccccc2)cc1 (stereo unspecified) | inactive
Cc1ccc(C(=O)c2c(NC(=O)c3ccccc3)sc(C)c2C)cc1 | inactive
C=CS(=O)c1sc(Cl)c(N2CCOCC2)c1[N+](=O)[O-] (stereo unspecified) | -22.5% (active)
Cc1ccc(C2=Nc3c(ccc4ccccc34)C(c3ccncc3)=NN2)cc1 | inactive
Cc1cccc(C(=O)OC(C)C(=O)NC2CCCc3ccccc32)c1O (stereo unspecified) | inactive
O=C(Nc1ccc(Cl)c(Cl)c1)N1CC=C(c2ccccc2)CC1 | inactive
Fc1ccc2[nH]c3c(N4CCSCC4)ncnc3c2c1 | inactive
CCOC(=O)N1CCC(N(CCOC)C(=O)Nc2ccc(C)c(C)c2)CC1 | -23.5% (active)
CCc1ccc(-c2nn(-c3ccccc3)cc2CSC(=N)N)cc1 | -31% (active)
CC(C)C(NC(=O)OCc1ccccc1)C(=O)OCC(=O)N1C(C)CCCC1C (stereo unspecified) | inactive

Structure (SMILES) | activity change
O=C(Nc1ccccc1Cl)/C(Cl)=C(\Cl)S(=O)c1ccccc1 (stereo unspecified) | inactive
CN(Cc1ccccc1F)C(=O)C(Cc1ccccc1)NC(=O)c1ccccc1 (stereo unspecified) | inactive
CC(C)[C@H](NC(=O)OCc1ccccc1)C(=O)OCc1ccccc1 | inactive
COc1ccc(CN(C)C(C)C(=O)NC2CCCc3ccccc32)cc1 (stereo unspecified) | inactive
CSCc1cc(N(C)C)nc(SCc2ccc(Cl)cc2Cl)n1 | inactive
O=C(OCC(=O)N(CCc1ccccc1)Cc1ccccc1)c1ccccc1[N+](=O)[O-] | inactive
CC(NC(=S)NNS(=O)(=O)c1ccc(C(C)(C)C)cc1)c1ccccc1 (stereo unspecified) | inactive
COc1cccc(COc2ccc(N(C)S(=O)(=O)c3ccccc3)cc2)c1 | inactive
COC(=O)C1=C(C)N(C(C)c2ccccc2)C(=O)/C1=C\c1ccco1 (stereo unspecified) | inactive
Cc1ccc(C(C)C)cc1OCC(=O)Nc1ccccc1N1CCCC1 | inactive
Cc1nc2ccccc2c(-c2ccccc2)c1C(=O)c1ccccc1 | inactive
CCc1ccccc1NC(=O)/C(=C/c1ccccc1)c1ccccc1 | inactive
COc1ccc(Cl)cc1NC(=O)CN(C)Cc1ccc(OC)c(OC)c1 | inactive
C=CCn1c(SCC(=O)/C(C#N)=C(\C)N)nc2sc(C)c(C)c2c1=O | inactive
CCc1ccc(-c2cc(C(=O)NCc3ccco3)c3ccccc3n2)s1 | inactive
